The record followed here is PubChem BioAssay (NCI).

The panel holds about 83,000 compounds, 20% with a hit somewhere; the sample as a whole holds those more often.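 The endpoint reported here, percent growth, reads 100 for growth as untreated, 0 for no net growth and -100 for all cells dead.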 A number with no mark means an inactive call. Active and inactive are the calls of the source. How the source made its calls: active means growth percent below 10; inactive means the rest.

One experiment has as its system UACC-257 melanoma. As to the kind of experiment: NCI-60 one-dose screen, 48 h (100 = growth as untreated, 0 = no growth, -100 = all killed). The note with it: 10 µM unless noted.
With `COc1ccc(/C(C)=N/NS(=O)(=O)c2ccc(C)cc2)cc1OC`, the growth is 104%.
The same measure, in the same setting: with `C[C@@H]1C(=O)N(C[C@@H](Cc2ccccc2)NC(=O)OCc2ccccc2)[C@]1(Cc1ccccc1)C(=O)OCc1ccccc1` the figure was 19.7%.
On the same count and under the same terms, with `NC(=Nc1ccc(N)cc1)C(N)=Nc1ccc(N)cc1` the figure was 31.8%; with `N#Cc1c(NC(=O)c2ccccc2I)sc2c1CCCC2`, 60.7%.
Take `Cc1ccc(Nc2ccc(Nc3ccc(C)cc3S(=O)(=O)O)c3c2C(=O)c2ccccc2C3=O)c(S(=O)(=O)O)c1`: the growth was 112%.
Regarding `C=C1C(=O)O[C@H]2[C@H]1CC/C(Cn1cc(CNCCc3c[nH]c4ccc(Cl)cc34)nn1)=C\CC[C@@]1(C)O[C@@H]21`, the growth is 53.4%.
In the case of `Cn1cc(Nc2nccc(-c3ccc(N4CCCC4)c(C#N)c3)n2)cn1`, the growth is 69.6%.
The same measure, in the same setting: to `CSc1ncc(C)c(Nc2ccc(Cl)cc2)n1` belongs 127%; to `COc1cc(/C=C2\C=C(c3ccccc3)N(CCc3ccccc3)C2=O)cc(OC)c1OC`, 88.2%; to `O=c1cc(-c2ccc(OCc3ccccc3)cc2)oc2c(I)c(OCc3ccccc3)cc(OCc3ccccc3)c12`, 95.9%.
The same measure, in the same setting: with `CC(=O)Nc1nccs1` the figure was 94.2%.
Turning to `N[C@H]1CCC[C@@H]1NCCCCN1C(=O)c2cccc3cccc(c23)C1=O`, the growth was 104%.
Still for that read-out and setting: to `N=C(N)c1ccc(-c2ccc(-c3ccc(Cl)cc3Cl)o2)nc1` belongs 91.4%; to `O=C1N/C(=N/O)S/C1=C/c1cn(-c2ccccc2)nc1-c1ccccc1`, 113%.
Same read-out and setting: with `C[C@@H]1CC[C@@H]2[C@@H]1[C@H](OC(=O)c1ccc3ccccc3c1)[C@]1(C3CCCCC3)C[C@@H](OC(=O)CO)[C@@]2(C)O1` the figure was 63.3%.
Same read-out and setting: to `CN(C)c1ccc(C#Cc2c(F)cccc2Cl)cc1` belongs 91.2%.
Consider `CCCN1CCN(c2ccc3nc(-c4ccc5nc(-c6cc(OC)c(OC)c(OC)c6)[nH]c5c4)[nH]c3c2)CC1`, for which the growth is 71.7%.
Same read-out and setting: with `O=C(NCCOCCOCCOCCNC(=O)c1cc2c(o1)C(=O)c1ccccc1C2=O)NC12CC3CC(CC(C3)C1)C2` the figure was -77% (active).
Consider `COc1cc2c(cc1OC)-c1ccc3cc4c(cc3c1N(CCN(C)C)C2)OCO4`, for which the growth was 10.4%.
The same measure, in the same setting: to `O=C(NC(=S)Nc1ccc(-c2nc3ccccc3[nH]2)cc1)c1ccc2ccccc2c1` belongs 49.2%; to `CC[C@@H](C[C@H](CCO)c1ccccc1)c1cc2ccccc2o1`, 96.9%; to `NC(N)=N/N=C/c1ccc(Br)cc1`, 58.6%.
Same read-out and setting: with `CN(C)CCOC(=O)Nc1ccc(Cl)cc1` the figure was 101%.
Same read-out and setting: with `O=C(/C=C/C12c3ccccc3C(c3ccccc31)C1C(=O)N(c3ccc(Cl)cc3)C(=O)C12)c1ccccn1` (stereo not drawn) the figure was 2.58% (active); with `OC(c1cccc(OCc2ccccc2)c1)c1nnc(-c2ccccc2)o1` (stereo not drawn), 94.5%.
On to `O=C1N(c2ccccc2)C(=S)N[C@]12[C@H](c1ccccc1)C1CCCN1[C@]21C(=O)NC2C=CC(Cl)=C[C@H]21` (stereo partly drawn), for which the growth was 69.8%.
For the compound `COC(=O)/C(=C\c1ccc(OC)cc1)C(=O)N1c2ccccc2Sc2ccccc21`, the growth was 65.4%.
The same measure, in the same setting: to `Cc1ccc(S(=O)(=O)Nc2sccc2-c2nc(-c3ccccc3)no2)cc1` belongs 89.3%.
Same read-out and setting: to `CCNCCNc1cc(-c2ccc(C(F)(F)F)cc2)c(C#N)c2nc3cc(Cl)c(Cl)cc3n12` belongs -85.4% (active).
Consider `COc1ccc(/C=C(\C#N)n2nnc3ccccc32)cc1`, for which the growth was 77.5%.
The same measure, in the same setting: with `CC(C)n1nc(C#Cc2cccc3cc(-c4cccc(C(F)(F)F)c4)ncc23)c2c(N)ncnc21` the figure was 82.7%; with `COC(=O)CNC(=O)C(=O)c1c(O)c(O)c(C(C)C)c2cc(C)c(-c3c(C)cc4c(C(C)C)c(O)c(O)c(C(=O)C(=O)NCC(=O)OC)c4c3O)c(O)c12`, 52.1%.
Still for that read-out and setting: to `NC(=O)c1c(NC(=O)c2ccc(C(F)(F)F)cc2Cl)sc2c1CCC(=O)C2` belongs -22.4% (active); to `C[C@@H](C[C@H](CCOCc1cccnc1)c1ccccc1)c1cc2ccccc2o1`, 94%; to `CCn1c(Sc2nnc(Nc3ccccc3)s2)nc2c1c(=O)n(C)c(=O)n2C`, 97.4%.
On to `Cc1cc(Cl)nc(N(CCCNc2ccnc3cc(Cl)ccc23)Cc2ccccn2)n1`, for which the growth is 53.5%.
On the same count and under the same terms, to `OC(CBr)c1ccnc2ccccc12` (stereo not drawn) belongs 99.6%.
On the same count and under the same terms, with `COc1cc(C2C=C(c3cccc(NC(C)=O)c3)Nc3ncnn32)cc(OC)c1OC` (stereo not drawn) the figure was 71.2%; with `CCCCOC(=O)c1ccc(NC(=O)C(C)N2CCOCC2)cc1` (stereo not drawn), 98.3%.

A further experiment has as its system M14 melanoma. Described as above. The note with it: 10 µM unless noted.
Turning to `COc1ccc(/C(C)=N/NS(=O)(=O)c2ccc(C)cc2)cc1OC`, the growth is 117%.
The same measure, in the same setting: to `C[C@@H]1C(=O)N(C[C@@H](Cc2ccccc2)NC(=O)OCc2ccccc2)[C@]1(Cc1ccccc1)C(=O)OCc1ccccc1` belongs 44.8%.
On the same count and under the same terms, to `NC(=Nc1ccc(N)cc1)C(N)=Nc1ccc(N)cc1` belongs 99.7%.
On the same count and under the same terms, to `N#Cc1c(NC(=O)c2ccccc2I)sc2c1CCCC2` belongs 16.3%; to `Cc1ccc(Nc2ccc(Nc3ccc(C)cc3S(=O)(=O)O)c3c2C(=O)c2ccccc2C3=O)c(S(=O)(=O)O)c1`, 88%; to `C=C1C(=O)O[C@H]2[C@H]1CC/C(Cn1cc(CNCCc3c[nH]c4ccc(Cl)cc34)nn1)=C\CC[C@@]1(C)O[C@@H]21`, 66.1%.
Regarding `Cn1cc(Nc2nccc(-c3ccc(N4CCCC4)c(C#N)c3)n2)cn1`, the growth was 17.2%.
Same read-out and setting: with `CSc1ncc(C)c(Nc2ccc(Cl)cc2)n1` the figure was 112%; with `COc1cc(/C=C2\C=C(c3ccccc3)N(CCc3ccccc3)C2=O)cc(OC)c1OC`, 73.6%.
Still for that read-out and setting: with `O=c1cc(-c2ccc(OCc3ccccc3)cc2)oc2c(I)c(OCc3ccccc3)cc(OCc3ccccc3)c12` the figure was 95.6%; with `CC(=O)Nc1nccs1`, 112%; with `N[C@H]1CCC[C@@H]1NCCCCN1C(=O)c2cccc3cccc(c23)C1=O`, 53.1%.
Same read-out and setting: to `N=C(N)c1ccc(-c2ccc(-c3ccc(Cl)cc3Cl)o2)nc1` belongs 70.2%; to `O=C1N/C(=N/O)S/C1=C/c1cn(-c2ccccc2)nc1-c1ccccc1`, 105%; to `C[C@@H]1CC[C@@H]2[C@@H]1[C@H](OC(=O)c1ccc3ccccc3c1)[C@]1(C3CCCCC3)C[C@@H](OC(=O)CO)[C@@]2(C)O1`, 61.4%.
As for `CN(C)c1ccc(C#Cc2c(F)cccc2Cl)cc1`, the growth is 100%.
Regarding `CCCN1CCN(c2ccc3nc(-c4ccc5nc(-c6cc(OC)c(OC)c(OC)c6)[nH]c5c4)[nH]c3c2)CC1`, the growth was 63.9%.
Take `O=C(NCCOCCOCCOCCNC(=O)c1cc2c(o1)C(=O)c1ccccc1C2=O)NC12CC3CC(CC(C3)C1)C2`: the growth is -40.2% (active).
The same measure, in the same setting: with `COc1cc2c(cc1OC)-c1ccc3cc4c(cc3c1N(CCN(C)C)C2)OCO4` the figure was -7.62% (active).
Regarding `O=C(NC(=S)Nc1ccc(-c2nc3ccccc3[nH]2)cc1)c1ccc2ccccc2c1`, the growth is 38%.
Same read-out and setting: with `CC[C@@H](C[C@H](CCO)c1ccccc1)c1cc2ccccc2o1` the figure was 91.9%.
For `NC(N)=N/N=C/c1ccc(Br)cc1`, the growth was 14.6%.
Consider `CN(C)CCOC(=O)Nc1ccc(Cl)cc1`, for which the growth was 90.5%.
On to `O=C(/C=C/C12c3ccccc3C(c3ccccc31)C1C(=O)N(c3ccc(Cl)cc3)C(=O)C12)c1ccccn1` (stereo not drawn), for which the growth was -1.41% (active).
As for `OC(c1cccc(OCc2ccccc2)c1)c1nnc(-c2ccccc2)o1` (stereo not drawn), the growth is 105%.
With `O=C1N(c2ccccc2)C(=S)N[C@]12[C@H](c1ccccc1)C1CCCN1[C@]21C(=O)NC2C=CC(Cl)=C[C@H]21` (stereo partly drawn), the growth is 81.9%.
The same measure, in the same setting: with `COC(=O)/C(=C\c1ccc(OC)cc1)C(=O)N1c2ccccc2Sc2ccccc21` the figure was 23.3%; with `Cc1ccc(S(=O)(=O)Nc2sccc2-c2nc(-c3ccccc3)no2)cc1`, 87.1%; with `CCNCCNc1cc(-c2ccc(C(F)(F)F)cc2)c(C#N)c2nc3cc(Cl)c(Cl)cc3n12`, -81.5% (active).
Still for that read-out and setting: with `COc1ccc(/C=C(\C#N)n2nnc3ccccc32)cc1` the figure was -11% (active); with `CC(C)n1nc(C#Cc2cccc3cc(-c4cccc(C(F)(F)F)c4)ncc23)c2c(N)ncnc21`, 56.2%.
Consider `COC(=O)CNC(=O)C(=O)c1c(O)c(O)c(C(C)C)c2cc(C)c(-c3c(C)cc4c(C(C)C)c(O)c(O)c(C(=O)C(=O)NCC(=O)OC)c4c3O)c(O)c12`, for which the growth is 36.7%.
As to `NC(=O)c1c(NC(=O)c2ccc(C(F)(F)F)cc2Cl)sc2c1CCC(=O)C2`, the growth is -30.1% (active).
Still for that read-out and setting: to `C[C@@H](C[C@H](CCOCc1cccnc1)c1ccccc1)c1cc2ccccc2o1` belongs 92.8%; to `CCn1c(Sc2nnc(Nc3ccccc3)s2)nc2c1c(=O)n(C)c(=O)n2C`, 104%; to `Cc1cc(Cl)nc(N(CCCNc2ccnc3cc(Cl)ccc23)Cc2ccccn2)n1`, 44.4%.
Same read-out and setting: to `OC(CBr)c1ccnc2ccccc12` (stereo not drawn) belongs 98%; to `COc1cc(C2C=C(c3cccc(NC(C)=O)c3)Nc3ncnn32)cc(OC)c1OC` (stereo not drawn), 20.4%; to `CCCCOC(=O)c1ccc(NC(=O)C(C)N2CCOCC2)cc1` (stereo not drawn), 93.7%.
